Read-out in assay [1]: Low-density lipoprotein receptor (LDLR), LDLR (gene 3949)
Description: BSK_CASM3C_LDLR: BioMAP Diversity Plus: CASM3C Assay for Low-density lipoprotein receptor (LDLR) Biomarker Activity (AID 2283045).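 Also: LDLR protein level on the cell surface quantified by ELISA.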 The following applies: primary human coronary artery smooth muscle cells; actives raise or lower the signal.

Read-out in assay [2]: Monocyte Chemoattractant Protein-1 (MCP1), CCL2 (gene 6347)
The assay can be described thus: BSK_CASM3C_MCP1: BioMAP Diversity Plus: CASM3C Assay for Monocyte Chemoattractant Protein-1 (MCP1) Biomarker Activity (AID 2283046).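 Also: MCP-1 level quantified by ELISA 24 h after dosing.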 The following applies: primary human coronary artery smooth muscle cells; actives raise or lower the signal.

The nature of assay [3]: BSK_CASM3C_Proliferation: Cell Proliferation Assessment in the BioMAP Diversity Plus: CASM3C Assay (AID 2283047).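 Also: sulforhodamine B total protein stain as relative cell number at 560 nm; sub-confluent cells exposed 48 h before staining; fitted both ways against DMSO so gain or loss of cell number.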 To be noted: primary human coronary artery smooth muscle cells.
Read-out in assay [4]: Monokine induced gamma interferon (MIG), CXCL9 (gene 4283)
The assay can be described thus: BSK_CASM3C_MIG: BioMAP Diversity Plus: CASM3C Assay for Monokine induced gamma interferon (MIG) Biomarker Activity (AID 2283048).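 Also: MIG protein level measured by ELISA.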 The following applies: primary human coronary artery smooth muscle cells; actives raise or lower the signal.

Read-out in assay [5]: serum amyloid A (SAA), SAA1 (gene 6288)
The assay can be described thus: BSK_CASM3C_SAA: BioMAP Diversity Plus: CASM3C Assay for serum amyloid A (SAA) Biomarker Activity (AID 2283049).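 Also: SAA protein level quantified by ELISA.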 The following applies: primary human coronary artery smooth muscle cells; actives raise or lower the signal.

The nature of assay [6]: BSK_CASM3C_SRB: Viability Assessment in the BioMAP Diversity Plus: CASM3C Assay (AID 2283050).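 Also: cells exposed to compound for 24 h.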 To be noted: primary human coronary artery smooth muscle cells.
Read-out in assay [7]: Thrombomodulin, THBD (gene 7056)
The assay can be described thus: BSK_CASM3C_Thrombomodulin: BioMAP Diversity Plus: CASM3C Assay for Thrombomodulin Biomarker Activity (AID 2283051).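 Also: thrombomodulin protein level measured by ELISA 24 h after dosing.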 The following applies: primary human coronary artery smooth muscle cells; actives raise or lower the signal.

Read-out in assay [8]: Tissue Factor, F3 (gene 2152)
The assay can be described thus: BSK_CASM3C_TissueFactor: BioMAP Diversity Plus: CASM3C Assay for Tissue Factor Biomarker Activity (AID 2283052).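 Also: cell surface tissue factor protein level read by ELISA.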 To be noted: primary human coronary artery smooth muscle cells; actives raise or lower the signal.

Read-out in assay [9]: Interferon-gamma inducible Protein 10 (IP10), CXCL10 (gene 3627)
Description: BSK_hDFCGF_IP10: BioMAP Diversity Plus: hDFCGF Assay for Interferon-gamma inducible Protein 10 (IP10) Biomarker Activity (AID 2283053). The following applies: primary human foreskin fibroblasts; actives raise or lower the signal. An outline of the steps:
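Primary human foreskin fibroblasts exposed to chemicals for 24 h. IP-10 measured by ELISA; changes fitted bidirectionally against DMSO baseline.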

Read-out in assay [10]: Urokinase-type plasminogen activator receptor (uPAR), PLAUR (gene 5329)
The assay can be described thus: BSK_CASM3C_uPAR: BioMAP Diversity Plus: CASM3C Assay for Urokinase-type plasminogen activator receptor (uPAR) Biomarker Activity (AID 2283054).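 Also: cell-surface uPAR protein level quantified by ELISA.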 To be noted: primary human coronary artery smooth muscle cells; actives raise or lower the signal.

Read-out in assay [11]: Vascular cell adhesion molecule 1 (VCAM1), VCAM1 (gene 7412)
Description: BSK_CASM3C_VCAM1: BioMAP Diversity Plus: CASM3C Assay for Vascular cell adhesion molecule 1 (VCAM1) Biomarker Activity (AID 2283055).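 Also: VCAM-1 protein level quantified by ELISA on the cells.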 The following applies: primary human coronary artery smooth muscle cells; actives raise or lower the signal.

Read-out in assay [12]: Collagen III, COL3A1 (gene 1281)
The assay can be described thus: BSK_hDFCGF_CollagenIII: BioMAP Diversity Plus: hDFCGF Assay for Collagen III Biomarker Activity (AID 2283056). To be noted: primary human foreskin fibroblasts; actives raise or lower the signal. An outline of the steps:
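ELISA readout of Collagen III in human dermal (foreskin) fibroblasts, taken 24 h post-treatment. Gain or loss relative to DMSO vehicle fitted in both directions.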

Read-out in assay [13]: Epidermal growth factor receptor (EGFR), EGFR (gene 1956)
The assay can be described thus: BSK_hDFCGF_EGFR: BioMAP Diversity Plus: hDFCGF Assay for Epidermal growth factor receptor (EGFR) Biomarker Activity (AID 2283057). To be noted: primary human foreskin fibroblasts; actives raise or lower the signal. An outline of the steps: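 Primary human foreskin fibroblasts (hDFCGF system), sampled 24 h after dosing; EGFR quantified by ELISA. Bidirectional fit relative to DMSO baseline; SRB total-protein staining in parallel cultures for cytotoxicity.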

Read-out in assay [14]: Interleukin-8 (IL8), CXCL8 (gene 3576)
Description: BSK_hDFCGF_IL8: BioMAP Diversity Plus: hDFCGF Assay for Interleukin-8 (IL8) Biomarker Activity (AID 2283058). The following applies: primary human foreskin fibroblasts; actives raise or lower the signal. An outline of the steps: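 IL-8 levels read by ELISA at 24 hours after dosing human skin fibroblast cultures. Parallel SRB staining assessed overt cytotoxicity, and gain or loss of signal was fitted against DMSO control.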

A short description of assay [15]: BSK_hDFCGF_Proliferation: Cell Proliferation Assessment in the BioMAP Diversity Plus: hDFCGF Assay (AID 2283059).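 Also: curves fitted for both rise and fall of signal versus DMSO baseline.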 To be noted: primary human foreskin fibroblasts. An outline of the steps:
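This proliferation readout used SRB total-protein staining of human foreskin fibroblasts […], normalized to DMSO with bidirectional curve fitting.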

Read-out in assay [16]: Macrophage colony-stimulating factor (MCSF), CSF1 (gene 1435)
The assay can be described thus: BSK_hDFCGF_MCSF: BioMAP Diversity Plus: hDFCGF Assay for Macrophage colony-stimulating factor (MCSF) Biomarker Activity (AID 2283060). The following applies: primary human foreskin fibroblasts; actives raise or lower the signal. An outline of the steps:
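M-CSF levels read by ELISA at 24 h post-dosing in human skin fibroblasts. Parallel cultures stained with SRB assessed cytotoxicity at the same time point; response fitted in both directions against the DMSO baseline.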

Assay [17] is described as follows: BSK_hDFCGF_SRB: Viability Assessment in the BioMAP Diversity Plus: hDFCGF Assay (AID 2283061).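 Also: cells exposed to compound for 24 h before the read.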 To be noted: primary human foreskin fibroblasts. An outline of the steps: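 Viability was read as total protein: after 10% TCA fixation, wells were stained with 0.1% sulforhodamine B and read at 560 nm. Primary human foreskin fibroblasts were dosed for 24 h, with bidirectional fitting versus DMSO.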

Read-out in assay [18]: TIMP metallopeptidase inhibitor 1 (TIMP1), TIMP1 (gene 7076)
The assay can be described thus: BSK_hDFCGF_TIMP1: BioMAP Diversity Plus: hDFCGF Assay for TIMP metallopeptidase inhibitor 1 (TIMP1) Biomarker Activity (AID 2283062). To be noted: primary human foreskin fibroblasts; actives raise or lower the signal. An outline of the steps: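 TIMP-1 measured by ELISA 24 h after chemical dosing of primary human skin fibroblasts, with gain or loss fitted relative to DMSO. Parallel SRB staining (560 nm) monitored overt cytotoxicity.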

Read-out in assay [19]: Monokine induced gamma interferon (MIG), CXCL9 (gene 4283)
The assay can be described thus: BSK_hDFCGF_MIG: BioMAP Diversity Plus: hDFCGF Assay for Monokine induced gamma interferon (MIG) Biomarker Activity (AID 2283063). The following applies: primary human foreskin fibroblasts; actives raise or lower the signal. An outline of the steps:
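Human primary foreskin fibroblasts in the hDFCGF system, exposed to test chemical for 24 h; MIG measured by ELISA. Bidirectional curve fitting against DMSO negative control as activity baseline.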

Read-out in assay [20]: Matrix Metallopeptidase 1 (MMP1), MMP1 (gene 4312)
Description: BSK_hDFCGF_MMP1: BioMAP Diversity Plus: hDFCGF Assay for Matrix Metallopeptidase 1 (MMP1) Biomarker Activity (AID 2283064). The following applies: primary human foreskin fibroblasts; actives raise or lower the signal. An outline of the steps:
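hDFCGF primary fibroblasts (human foreskin); chemical added; 24 h; MMP1 by ELISA; bidirectional fit vs DMSO.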

The source made the active and inactive calls. The calls were made as follows: active = hit-call score of the fitted dose curve at least 0.9, where 1 is the maximum; inactive = score below 0.9.

For `O=C1CCCCC1`, the outcome in [1], in [2], in assay [3], in assay [4], in [5] and in [6] was inactive. Moreover, the outcome in [8], in assay [9], in assay [10], in [11], in assay [12] and in [13] was inactive. The result in [14], in assay [15], in assay [16], in assay [17], in [18] and in [19] was inactive. The outcome in assay [20] was inactive. Moreover, the AC50 in assay [7] is 0.194 µM (active).

For the compound `CCCCCCC(CCCCCCCCCCC(=O)OCC(COC(C)=O)OC(C)=O)OC(C)=O` (stereo not drawn), the outcome in assay [1], in assay [2], in assay [3], in [4], in assay [5] and in [6] was inactive. Further, the result in [7], in [8], in assay [9], in assay [10], in assay [11] and in [13] was inactive. Besides, the result in [14], in assay [16], in [17], in assay [18], in assay [19] and in assay [20] was inactive. For the same compound, the AC50 in [12] is 2.73 µM (active); in [15], 3.11 µM (active).

For the compound `O=C(N[C@@H](c1ccccc1)[C@@H]1CCCCN1)c1cccc(C(F)(F)F)c1Cl`, the AC50 in assay [1] was 15.4 µM (active); in assay [3], 30.3 µM (active); in assay [6], 30.9 µM (active); in assay [9] it was 10.5 µM (active); in [15] it was 28.7 µM (active). In addition, the outcome in [2], in assay [4], in [5], in assay [7], in [8] and in assay [10] was inactive. The outcome in assay [11], in assay [12], in assay [13], in [14], in assay [16] and in [17] was inactive. Further, the outcome in [18], in [19] and in assay [20] was inactive.

In the case of `NCCOCCOCCN`, the outcome in assay [1], in [2], in [3], in [4], in assay [5] and in [6] was inactive. Also, the result in assay [7], in assay [8], in assay [9], in [10], in assay [11] and in assay [12] was inactive. Further, the result in assay [13], in [14], in assay [16], in [17], in [18] and in assay [19] was inactive. The outcome in [20] was inactive. Also, in assay [15], the AC50 was 14.6 µM (active).

`CC(C)(O)c1ccc(CNC(=O)c2cccnc2Oc2ccc(F)cc2)cc1`: the result in assay [1], in assay [2], in assay [3], in assay [4], in assay [5] and in assay [6] was inactive. The outcome in assay [7], in assay [8], in assay [9], in [10], in assay [11] and in assay [12] was inactive. For the same compound, the result in [13], in [14], in [15], in assay [16], in assay [17] and in assay [18] was inactive. Also, the result in [19] and in assay [20] was inactive.

As for `NC(=Nc1ccccc1)Nc1ccccc1`, the outcome in [1], in assay [2], in [3], in assay [4], in assay [5] and in [6] was inactive. Further, the outcome in assay [7], in [8], in assay [9], in assay [10], in [11] and in assay [12] was inactive. The outcome in assay [13], in assay [14], in [17] and in [18] was inactive. In addition, the AC50 is 30.3 µM (active) in assay [15], 9.15 µM (active) in [16] and 3.71 µM (active) in assay [20].

Take `NC=O`: the outcome in assay [1], in assay [2], in [3], in assay [4], in assay [5] and in [6] was inactive. Besides, the result in [7], in assay [8], in [9], in assay [10], in assay [11] and in assay [12] was inactive. The outcome in assay [13], in assay [14], in assay [16], in assay [17], in assay [18] and in [19] was inactive. Besides, the result in assay [20] was inactive. Besides, in assay [15], the AC50 was 19.2 µM (active).

In the case of `COC(=O)[C@H]1[C@H]2C[C@@H]3c4[nH]c5cc(OC)ccc5c4CCN3C[C@H]2C[C@@H](OC(=O)c2cc(OC)c(OC)c(OC)c2)[C@@H]1OC`, the AC50 was 8.87 µM (active) in assay [1], 21.3 µM (active) in [3], 16.9 µM (active) in assay [7] and 16.9 µM (active) in assay [15]. For the same compound, the result in [2], in assay [4], in assay [5], in [6], in assay [8] and in assay [9] was inactive. Besides, the outcome in assay [10], in [11], in assay [13], in [14], in assay [16] and in [17] was inactive. Also, the outcome in assay [18], in [19] and in assay [20] was inactive.

These data come from PubChem BioAssay (EPA / NIEHS).
